SMILES strings stand for the structures. Compounds without any hit were thinned out: in the full panel of roughly 83,000, 20% have a hit.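 Step 1: grow cells in 96-well plates. Step 2: add test compound at a single concentration. Step 3: incubate 48 h. Step 4: record percent growth.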 A number with no mark means an inactive call. Calls of active or inactive are those of the source.

The test system of this assay is HCT-15 colon. Kind of assay: NCI-60 one-dose screen, 48 h (100 = growth as untreated, 0 = no growth, -100 = all killed). To be noted: 10 µM unless noted. The protocol: Growth inhibition of the HCT-15 human tumor cell line is measured as a screen for anti-cancer activity. Cells are grown in 96 well plates and exposed to the test compound for 48 hours. Compounds are tested at a single concentration, which is 10^-5 M for most compounds. The reported endpoint is percent growth (GI% or GIPRCNT), where numbers from 0 - 100% represent growth inhibition, and numbers from -100% - 0 represent cell death. For example, a value of 40 represents 60% growth inhibition. A value of 0 means no net growth occurred over the course of the experiment. A value of -40 indicates 40% of cells at the beginning of the experiment died by the end of the experiment. A value of -100 means all cells are dead at the end of the experiment.
NCI-60 Human Tumor Cell Lines Screen was performed using the standard one-dose NCI protocol, which is described in more detail at https://dtp.cancer.gov/discovery_development/nci-60/default.htm.
Compounds with GIPRCNT values below 10 were considered active. Activity score was based on GIPRCNT using the following formula: […]
Score is 0 for GIPRCNT values of 100 or above, 50 for GIPRCNT values of 0, and 100 for GIPRCNT values of -100.
Take `C[C@H]1C[C@@H](n2cnc3c(N)nccc32)[C@H](O)[C@@H]1O`: the growth was 87.8%. `O=C(Nc1ccc(-n2cc(-c3ccncc3)c(-c3ccc(Cl)c(O)c3)n2)cc1)Nc1ccc(Cl)c(C(F)(F)F)c1`: the growth is 2.66% (active).

With `COC(=O)[C@H](Cc1cn(C)cn1)NC(=O)[C@@H](NC(=O)Nc1cc(C(F)(F)F)cc(C(F)(F)F)c1)C(C)(C)C`, the growth is 70.5% [100 µM]. On to `C/C=C(/C)C(=O)OC1C=C(CO)C(=O)C(OC(=O)C(C)(O)C(C)Cl)C1C(C)C` (stereo not given), for which the growth was -20.7% (active). For the compound `CCN(CC)CCOC(=O)c1cccnc1`, the growth was 98.7%. In the case of `O=C(/C=C/c1ccc(Br)cc1)c1ccccc1` it was 72.5%; in that of `COc1ccc2oc(=O)cc(CN3C(=O)S/C(=C\c4ccc(Cl)cc4)C3=O)c2c1`, 92.3%; in that of `CC(=O)Nc1nc(C)c(C(=O)NN)s1`, 107%. As for `CCN(CC)CCNc1ncnc2c1cnn2-c1ccc(Cl)cc1`, the growth is 34.8%. Regarding `Cc1ccc(NC(=O)CCl)cc1Cl`, the growth is 80.9%. In the case of `Cc1ccc2c(O)c(O)cc(NC(C)CCCN)c2n1` (stereo not given) it was 116%.

On to `CC(O)CN(CCO)CCN(CCO)CC(C)O` (stereo not given), for which the growth is 101%. For `CCOC(=O)C1CCCN1C(=O)C1(NC(C)=O)CCCC1` (stereo not given), the growth is 106%. In the case of `CCc1c(C)c2ccc(OCC(=O)N=Nc3c(O)[nH]c4ccccc34)c(C)c2oc1=O` it was -15% (active); in that of `CCCCCCCCCCC1OC(C)CC(C)O1` (stereo not given), 102%. Turning to `[2H]c1nc(=Nc2cc(NC(=O)C=C)c(N(C)CCN(C)C)cc2OC)[nH]c(-c2cn(C([2H])([2H])[2H])c3ccccc23)c1[2H]`, the growth is 1.13% (active). `CCCCCCCCC/C(=N\NC(=O)c1ccncc1)c1ccc(O)c(O)c1O`: the growth is 34.9%. Consider `N#CCc1ncc(-c2ccc(C(F)(F)F)cc2)c(NC2CCCCCC2)n1`, for which the growth is 22.1% [100 µM]. In the case of `COc1cc2oc(-c3ccc(NC(=O)c4ccccc4)cc3)cc(=O)c2c(OC)c1OC` it was 79.2%.

With `CCn1cc(C(=O)O)c(=O)c2cc(F)c(N3CCN(S(=O)(=O)c4ccc(Cl)cc4)CC3)cc21`, the growth is 15.7%. `COc1cc(OC)cc(-c2ccc(-c3ccc(C(=N)N)cc3)s2)c1`: the growth was -79.6% (active).

As for `CCCCCCCCc1ccc(OCCOCC[N+](C)(C)CC)cc1` (tested in a mixture with another compound), the growth was 98.4%. On to `O=C(NC1CCN(Cc2ccccc2)CC1)c1cc(-c2cccnc2)nc2ccc(Cl)cc12`, for which the growth was 9.1% (active). For `O=C1CCNC1`, the growth is 101%. As to `O=c1[nH]c2cc(O)ccc2n2cc3c(F)cccc3c12`, the growth is 38.7%. In the case of `OCC(O)C(O)CC1SCCS1` (stereo not given) it was 104%; in that of `COC1=CC(c2ccc[nH]2)=N/C1=C\c1[nH]c(C)c(C(=O)CCCCC(=O)NC(C)(C)C)c1C`, -31.8% (active). In the case of `O=C(CCCC(=O)Nc1ccc(Cn2nnc3cc(Cl)c(Cl)cc32)cc1)Nc1ccc(CN2N=NC3C=C(Cl)C(Cl)=CC32)cc1` (stereo not given) it was 97.3%; in that of `C/C(CCC(=O)O)=N/Nc1ccc([N+](=O)[O-])cc1`, 34.5%.

With `Cc1c(O)c(N=Nc2ccc(C(=O)O)c(O)c2)c2ccccc2c1O`, the growth was 117%.

On to `Cc1ccc(CC(=O)O)c(C)c1`, for which the growth is 103%.

Take `O=C(Nc1ccc(-n2cc(-c3ccncc3)c(-c3ccc(Cl)c(O)c3)n2)cc1)c1cc(Cl)cc(Cl)c1`: the growth was 11.1%. Turning to `Cc1ccc(C(C)C)c(OCc2ccc(C(=O)N/N=C/c3cccc(O)c3O)cc2)c1`, the growth is 13.4%.

Take `Cc1cc2cn3c4ccc(O)cc4nc(N)c3c2cc1C`: the growth is 7.85% (active).

With `CCOC(=O)C(C)C(C)(O)c1ccccc1` (stereo not given), the growth is 108%. In the case of `O=C1C(Cl)=C(Nc2ccc(Nc3ccccc3)c(NC3=C(Cl)C(=O)c4ccccc4C3=O)c2)C(=O)c2ccccc21` it was 56.2%; in that of `COc1ccc(/C=C(/C(=O)N2CCN(c3ccc(C)cc3)CC2)c2cc(OC)c(OC)c(OC)c2)cc1N`, 11.8%; in that of `O=c1c(N=Nc2nccs2)c(-c2ccccc2)[nH]n1-c1nc(-c2ccccc2)cs1`, 19.5%. In the case of `CC/C(=N\Nc1nc2ccccc2n1C)c1ccccn1` it was 18.5%. Turning to `c1ccc(-c2cn3ccnc3c(-c3ccc4ncn(C5CCCCC5)c4c3)n2)cc1`, the growth is 48.4%.

The values above are taken from PubChem BioAssay (NCI).
